Compound activity as filed in PubChem.
The list is not random: actives were taken first. Their share in the collection is about 11%.
NS1 inh: blocks influenza NS1 protein function; Potency, µM (highest dose often 46.1 µM), without a hit: at the top dose activity, positive = more growth; actives 0.4% (n = 270,000); calls by dose curve; note: actives are rising curves; nearly all actives have a fitted effect of over 50% in size
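In this qHTS, NS1 from influenza A is expressed in budding yeast, where it slows growth. Cells are switched from glucose to 2% galactose medium (pH 6.0, -URA), treated with compound, and growth recovery is read at OD600.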
Vaccinia mCherry: inhibitors of vaccinia virus infection (mCherry reporter signal); Vaccinia virus mCherry reporter infection, fluorescence; Potency, µM (top dose mostly 36.5 µM), for the others: at the top dose activity change, negative = inhibition, hits mostly inhibitors; actives 0.63% (n = 310,000); AID 720579; calls by dose curve; tested in A549 cells; note: % is set by controls: 0 for no effect and ±100 for the full control effect; nearly all actives have a fitted effect of over 35% in size
HCV inh: blocks hepatitis C virus | Huh7.5.1 HCVcc-Cre infection, luciferase reporter, 44 h | Potency, µM (top dose mostly 41.8 µM), for inactives: at the top dose activity change, negative = inhibition, actives largely listed as inhibitors | actives 3.4% (n = 340,000) | AID 651820; note: % is set by controls: 0 for no effect and ±100 for the full control effect
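Cells seeded at 1,000/well and cultured 4 h, then compounds added followed by HCVcc-Cre virus (~0.5 moi). After 44 h further culture, luciferase substrate was added, plates held 15 min at room temperature, and luminescence read for 15 sec.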
Pf growth 48h: P. falciparum growth inhibition at 48 hours (one generation); Potency, µM (highest dose often 28.7 µM), without a hit: at the highest dose activity change, negative = inhibition, most hits filed as inhibitors; P. falciparum luciferase growth in erythrocytes, 48 h; actives 5.9% (n = 310,000); note: % is set by controls: 0 for no effect and ±100 for the full control effect
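Growth was read as firefly luciferase luminescence after a 48 h, 37 C, 5% CO2 exposure of compounds to reporter-bearing P. falciparum cultures (0.1% parasitemia, 2% hematocrit final) in Albumax-supplemented RPMI 1640.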
Pf growth 96h: P. falciparum growth inhibition at 96 hour, primary screen for plastid delayed-death inhibitors | P. falciparum luciferase reporter growth, 96 h | actives 6.9% (n = 320,000) | Potency, µM (highest dose often 28.7 µM), inactives show at the top dose activity change, negative = inhibition, most hits filed as inhibitors; note: % is set by controls: 0 for no effect and ±100 for the full control effect
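Delayed-death screen, second-generation endpoint: infected erythrocytes, 2% hematocrit, 0.05% parasitemia final; 96 hours at 37 C, 5% CO2; luciferase detection reagent; luminescence decrease equals reduced growth.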
VACV Venus inh: vaccinia inhibition (Venus reporter); Vaccinia virus Venus reporter expression, fluorescence; Potency, µM (titrated, usually from 36.5 µM), for inactives: at the top dose activity change, negative = inhibition, hits mostly inhibitors; actives 0.46% (n = 330,000); calls by dose curve; tested in A549 cells; note: % is set by controls: 0 for no effect and ±100 for the full control effect; nearly all actives have a fitted effect of over 30% in size
An asterisk follows results filed as active; i = inactive; ? = inconclusive; / = not tested or not shown; [ ] = dose if it differs, or a comment. Unless noted, calls come from the whole dose curve; as a rule, active = well fitted inhibition curve with a large enough effect; inconclusive = small, poorly fitted or top-dose-only effect, or another doubt; inactive = no such curve, though single readings can be large or run the other way. Potency is the fitted concentration of half-maximal effect.

SMILES | NS1 inh | Vaccinia mCherry | HCV inh | Pf growth 48h | Pf growth 96h | VACV Venus inh
Cc1cc(C(=O)COc2ccccc2C(N)=O)c(C)n1CC1CCCO1 (configuration not stated) | -2% | -11% | 1.8µM* | 76% | 10% | -17%
COc1ccc(NC(=O)c2cc(-c3ccccc3Cl)on2)cc1 | -5% | / | ? | ? | ? | /
COc1ccc(-n2c(=O)c3c4c(sc3n(CC(=O)NCc3ccco3)c2=O)CCC4)c(OC)c1 | -18% | / | 13µM* | ? | 6% | /
COc1ccc2c(c1)O[C@@H](c1ccc3c(c1)OCO3)[C@H](OC(=O)Nc1cc(OC)c(OC)c(OC)c1)C2=O | ? | / | -23%[8.37 µM] | 13µM* | ? | /
O=C(NC1CCOC1)c1ccc(OC2CCN(CCc3ccccc3)CC2)cc1 (configuration not stated) | -6% | -14% | 1% | -6% | 2.3µM* | 16%
COc1ccc(N2CC(C(=O)Nc3nnc(SCc4cccnc4)s3)CC2=O)cc1 (configuration not stated) | -1% | i | 19% | ? | 13µM* | -9%
COC(=O)C1CC23C=CCN4CCC5(c6ccccc6NC15C2C)C43 (configuration not stated) | 4% | 13µM* | -4% | 1.5µM* | -5% | ?
CC(C)(C)c1ccc(C(=O)OCCN2CCCCC2)cc1 | 0% | / | -14% | 27% | 5.9µM* | /
COc1ccc(S(=O)(=O)Nc2ccc3cn[nH]c3c2)cc1C | / | -16% | -20% | 10% | 126% | -14%
COc1cccc(C(=O)N2CCN(c3nc4cc(C)cc(C)c4cc3C#N)CC2)c1 | / | -12% | / | / | / | -23%
CN(C(=O)COc1cc(=O)n(C)c2ccccc12)c1ccc(Cl)cc1 | -14% | -10% | -20% | / | ? | -2%
Cc1ccccc1N1C(=O)NC(=O)/C(=C/c2ccc(N3CCOCC3)o2)C1=O | 3% | -19% | 1% | 2% | -6% | 10%
COc1ccccc1/C=C/C=N/n1c(-c2ccncc2)n[nH]c1=S | 17% | -18% | -9% | -2% | 7.4µM* | -13%
O=C(CN1CCN(S(=O)(=O)c2ccccc2)CC1)Nc1ccccc1C(=O)c1ccccc1 | ? | ? | ? | 13µM* | 4.7µM* | ?
COc1ccc(C2=CC(c3ccco3)n3ncnc3N2)cc1 (configuration not stated) | 2% | i | -10% | -7% | ? | -1%
CCc1ccc(N2CC(C(=O)Nc3cccnc3)CC2=O)cc1 (configuration not stated) | ? | / | -10% | / | -18% | -23%
COC(=O)Cc1ccc(O)c(N)c1 | 5% | -21% | ? | ? | 1.9µM* | 11%
N#CC1=C2SCN(Cc3ccco3)CN2C(=O)CC1c1cccc2ccccc12 (configuration not stated) | -48% | / | 13% | 12µM* | -6% | /
C=CCC1(CC=C)CCCN1C(=O)c1cc(COc2cccc(OC)c2)on1 | -14% | / | 14µM* | ? | -25% | /
Cc1cc2oc(C(=O)N(Cc3ccco3)Cc3ccccc3Cl)c(C)c2cc1C | / | i | / | / | / | -1%
COc1ccc(NC2=CC(=O)CC(c3ccccc3)C2)cc1 (configuration not stated) | 5% | -4% | 0% | ? | 19% | -4%
Cc1ccc(C)c(OCc2cc(C(=O)N(C)Cc3nccn3C)no2)c1 | -8% | -15% | -3% | -17% | 13% | -14%
CN1CCN(c2ccccc2NC(=O)c2ccc(-c3ccc(Br)cc3)o2)CC1 | 4% | -3% | ? | 13µM* | 4% | -9%
Cc1nn2c(N3CCN(C4CCCC4)CC3)cc(C(C)(C)C)nc2c1-c1ccccc1 | -2% | / | -13% | 10% | / | /
CN1[C@@H]2CC[C@H]1CC(OC(=O)[C@@H](O)c1ccccc1)C2 (some centres not stated) | -3% | / | / | -15% | -20% | /
SMILES | NS1 inh | Vaccinia mCherry | HCV inh | Pf growth 48h | Pf growth 96h | VACV Venus inh
O=c1oc2ccc(Cl)cc2nc1/C=C(\O)c1ccco1 | -53% | ? | -22% | ? | 15µM* | ?
COc1ccc(/C=C/c2c([N+](=O)[O-])c(=O)n(C)c(=O)n2C)cc1OC | 0% | -5% | -9% | ? | -1% | -2%
COc1ccccc1-n1nnnc1SCC(=O)Nc1oc(C)c2c(C)n[nH]c(=O)c12 | / | -10% | 8% | 65% | 31% | -8%
COc1ccc(-c2nc3cc(NC(=O)Cc4ccc(OC)c(OC)c4)ccc3o2)cc1 | 26% | / | 7.1µM* | -11% | 4.1µM* | /
CC(=O)C1=C(C)Nc2ncnn2C1c1ccccc1 (configuration not stated) | 3% | -16% | 17% | 32% | 0.33µM* | -10%
CC(C)c1ccc(NC(=O)CSc2ncc3c(n2)-c2ccccc2N(C)S3(=O)=O)cc1 | / | -16% | / | / | / | -2%
CCCN(CC(=O)Nc1ccccc1Br)CC(=O)Nc1ccc(F)c(F)c1F | -20% | -8% | ? | ? | -20% | -19%
COc1ccc(-c2[nH]ncc2CNC(C)Cc2ccsc2)c(F)c1 (configuration not stated) | -8% | -4% | -5% | -21% | 4.7µM* | -8%
O=[N+]([O-])c1ccc(N2CCN(S(=O)(=O)c3ccccc3)CC2)cc1NCC1CCCO1 (configuration not stated) | 14% | i | 6% | 8% | ? | -11%
COc1ccc(C(=O)CSc2nc3cccnc3n2C)cc1 | 6% | i | ? | 10% | 3.7µM* | -6%
COc1ccc(NC(=O)C2Cc3c(-c4cccc(C(C)=O)c4)ccnc3O2)cn1 (configuration not stated) | / | ? | / | / | / | -25%
CSc1ccccc1NC(=O)CN(C)CC(=O)NCC(=O)Nc1ccc(F)cc1 | / | i | 1% | 0% | -2% | -17%
CCOC(=O)C1CCCN(C(=O)Cn2ncc3c4ccccc4n(Cc4ccc(F)cc4)c3c2=O)C1 (configuration not stated) | / | -2% | / | / | / | 0%
O=C(COc1ccc(Cl)cc1Br)N1CCN(c2ccccc2)CC1 | -4% | / | -20% | -2% | 3.7µM* | -21%
CCCCn1c(N)c(N(CC(C)C)C(=O)C2CCN(c3ncnc4sc(C)c(C)c34)CC2)c(=O)[nH]c1=O | / | -20% | ? | 5.2µM* | 2.9µM* | -13%
Cc1ccc(NC(=S)N(CCN2CCOCC2)Cc2cc3cc4c(cc3[nH]c2=O)OCCO4)cc1 | 1% | / | -4% | ? | ? | /
O=c1oc(CCCO)cc2ccccc12 | / | 1% | 1% | / | / | -11%
CC1Cc2ccccc2N1CC(=O)NC(c1ccccc1)c1ccccc1 (configuration not stated) | 5% | ? | ? | 10µM* | 6.6µM* | -14%
